From PubChem
The full list was thinned out, with hits kept by preference.
TTR transcr act = TTR transcription activators in neuroblastoma reporter cells, primary screen, cell-based, luminescence, SH-SY5Y, TTR promoter Gaussia luciferase; 100% = recombinant luciferase protein wells; activation, % at 16.7 µM; 92,000 tested, 1.3% active;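 active means activation above the mean of all tested compounds plus 3 SD, cut at about 9.5% in these data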;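 further: cells exposed to compounds for one day before reading; 0% = median of all test compound wells on the plate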
TTR inh HuH7 = TTR promoter reporter inhibitors in hepatoma cells, counter-screen for TTR transcription activator project, cell-based, luminescence, HuH7 hepatoma | shares compounds with TTR transcr act | HuH7 TTR promoter-Gaussia luciferase reporter | inhibition, % at 16.7 µM | 1,100 tested, 4% active | AID 1117279, 2014;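 active means average inhibition above the solvent-only control wells' mean plus 3 SD, cut at about 15% in these data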;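 further: 0% = cells with DMSO only and 100% = cells with inhibitor control FD; inhibitors lower well luminescence so higher value means more inhibition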
TTR up confirm = TTR transcription activators, retest, confirmation, cell-based, luminescence, SH-SY5Y, triplicate. shares compounds with TTR transcr act. SHSY5Y TTR promoter Gaussia luciferase; 100% = purified Lucia enzyme wells, no cells. activation, % at 16.7 µM. 1,100 tested, under 10 active. AID 1117280, 2014;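 active means mean activation above a set limit taken from the earlier primary screen, cut at about 11% in these data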;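 further: 0% = DMSO-treated cells and 100% = recombinant Lucia luciferase without cells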
* marks the source's active call; other numbers are inactive results.

SMILES	TTR transcr act	others
CCCCN(C)S(=O)(=O)c1c(C)[nH]c(=O)[nH]c1=O	0
O=C(CCSCCC(=O)NCC1CCCO1)NCC1CCCO1 (stereo unspecified)	-1
COC(=O)[C@]12CCCCC=C1N(Cc1ccc(OC)cc1)C(=O)[C@@H]2CC(=O)NCCc1ccccc1OC	2
COc1cc2cc(CN(CCc3cccc(C)c3)C(=S)NCCCN(C)C)c(=O)[nH]c2cc1OC	-1
C=C(Cl)COc1cc(C)cc2oc(=O)cc(CC)c12	-3
CCOC(=O)c1cc(N2CCCCC2)nc2ccccc12	0
CCCn1c(N)c(N(CCOC)C(=O)c2cccc(F)c2)c(=O)[nH]c1=O	-1
Cc1ccc([C@H](C)NC(=O)C2=C(N)N(S(=O)(=O)c3ccc(C)cc3)C(C(=O)c3ccccc3)C2c2ccccc2Cl)cc1 (stereo partly specified)	1
COc1ccc(/C=C(/C#N)C(=O)Nc2cc(C)ccc2C)cc1C(=O)O	-1
CC(=O)N1CCN(S(=O)(=O)c2ccc(Cl)cc2F)CC1	1
Cc1ccc(CN2CCCCC(NC(=O)Nc3cccc([N+](=O)[O-])c3)C2=O)cc1 (stereo unspecified)	-2
COC(=O)c1cc(-c2cc(Cl)cc(Cl)c2)c(=O)n2c1CCC2	4
CC(C)[C@H](NC(=O)c1ccco1)C(=O)OCC(=O)Nc1cccc(F)c1	0
COC(=O)[C@]12CCCCC=C1N(Cc1ccc(OC)cc1)C(=O)[C@@H]2CC(=O)NCC12CC3CC(CC(C3)C1)C2	-2
COc1cccc2cc(C(C)N(CCCN3CCOCC3)C(=S)Nc3c(C)cccc3C)oc12 (stereo unspecified)	1
CC1CCc2[nH]c3ccc(C(=O)N(C)CC(=O)Nc4ccccc4Br)cc3c2C1 (stereo unspecified)	31*	TTR inh HuH7=-42;TTR up confirm=0
CCC(c1nnc(SCC(=O)Nc2ccc(C(N)=O)cc2)n1Cc1ccccc1)N(C)C (stereo unspecified)	0
Cn1c(=O)cc(OCCCC(=O)Nc2cc(-c3ccncc3)ccn2)c2ccccc21	1
NC(=O)C1CCN(c2nc(-c3ccc4c(c3)OCCCO4)cs2)CC1	0
O=C(NCc1ccc(F)c(F)c1)C1CCC(=O)N(CCc2ccccc2)C1 (stereo unspecified)	1
CC(C(=O)OCC(=O)NC1CCCC1)N1C(=O)c2ccccc2C1=O (stereo unspecified)	1
CN(C)[C@@H]1CCN(c2cccc3c2S(=O)(=O)N(C2CC2)CCCO3)C1	0
COc1ccc(C(C)NC(=O)CCc2ccccc2)cc1 (stereo unspecified)	0
Clc1ccc(-c2nc(-c3ccncc3)no2)c(Cl)c1	3
O=C(COc1ncnc2cc([N+](=O)[O-])ccc12)NC(=O)NC1CCCCC1	0
SMILES	TTR transcr act	others
O=S1(=O)c2ccc(N3CC[C@@H](O)C3)cc2O[C@H]2CCN1C2	-1
O=C(NC1CC1)C1CCN(c2ccc(S(=O)(=O)N3CCOCC3)cc2Cl)CC1	-2
O=C1SCCC1NC(=O)C(c1ccccc1)c1ccccc1 (stereo unspecified)	18*	TTR inh HuH7=0;TTR up confirm=-1
O=S(=O)(Nc1ccccn1)c1cnc(Cl)c(Br)c1	20*	TTR inh HuH7=-8;TTR up confirm=0
CN(C)c1ccc(NC(=O)CSc2nnc(-c3cnccn3)n2C)cc1	0
CCOc1cc(CO)c(Br)cc1OCC(=O)O	1
CN1CCN(C(=S)NCCc2ccccc2)CC1	11*	TTR inh HuH7=-14;TTR up confirm=-1
COC(=O)[C@]12C[C@H](CC(=O)NCc3ccc(C)o3)C(=O)N(Cc3ccccc3)C1=C[C@H](COCc1ccccc1)O[C@@H]2C	-1
CCCCNC(=O)C[C@H]1C[C@@]2(C(=O)OC)C(=C[C@H](COCc3ccccc3)O[C@@H]2C)N(CCc2ccc(OC)c(OC)c2)C1=O	2
COc1cc(/C=N/NC(=O)COc2c(C)cc([N+](=O)[O-])cc2C)ccc1OC(=O)c1ccccc1Br	15*	TTR inh HuH7=14;TTR up confirm=-2
CC(C)CC(CCOCCO)NC(=O)OCc1ccccc1[N+](=O)[O-] (stereo unspecified)	0
O=C(OCC#CCSc1nnc(-c2ccccc2)o1)c1ccc(F)cc1	-1
Cc1cc(C)n(C(C)CC(=O)N2CCc3ccccc32)n1 (stereo unspecified)	1
CCC[C@H]1[C@@H](OC(=O)NCc2cccnc2)CC[C@@]23CCCN2C(=O)CCC[C@@H]13	2
O=C(Cc1c(O)c2ccccc2[nH]c1=O)NCc1ccccc1F	14*	TTR inh HuH7=-18;TTR up confirm=0
COc1cccc(S(=O)(=O)N(C)C[C@@H]2OCc3cn(nn3)CCCC(=O)N([C@@H](C)CO)C[C@H]2C)c1	11*	TTR inh HuH7=-8;TTR up confirm=1
Cc1cc(C(=O)OCC(=O)Nc2cccc(S(=O)(=O)N3CCOCC3)c2)c(C)o1	0
O=C(Nc1cccc2ccccc12)OC[C@@H]1CSCCS(=O)(=O)N1	7
CCC(C)[C@H](NC(=O)[C@H](CC(C)C)NC(=O)OC(C)(C)C)C(=O)N[C@@H](Cc1ccccc1)C(=O)OC (stereo partly specified)	0
O=C(Nn1c(-c2ccccc2)nc2ccccc2c1=O)c1ccco1	1
CCOC(=O)C1CCCN(Cc2cc(OC)c(O)c(OC)c2)C1 (stereo unspecified)	25*	TTR inh HuH7=-11;TTR up confirm=0
O=C(CCCOc1ccccc1)N1CCN(S(=O)(=O)c2cccs2)CC1	27*	TTR inh HuH7=-10;TTR up confirm=4
C/C=C\C=C/C(=O)Nc1cccc(C2=NOC3(C2)C[C@H](C(N)=O)N(C(=O)CC)C3)c1 (stereo partly specified)	-2
CC(=O)c1sc2nc(C)cc(C)c2c1N	23*	TTR inh HuH7=-3;TTR up confirm=-1
CCCCCCCCN1C(=O)[C@@H](CC(=O)NCCC(C)C)C[C@@]2(C(=O)OC)C1=C[C@H](C(C)C)O[C@@H]2C1CC1	0
SMILES	TTR transcr act	others
Cc1noc(C)c1NC(=O)Nc1ccc2c(c1)C(=O)N([C@H](C)CO)C[C@H](C)[C@@H](CN(C)S(=O)(=O)c1ccc(F)cc1)O2	7
CC(C)C(=O)Nc1nnc(-c2ccccc2)o1	-1
CCN(c1ccccc1)S(=O)(=O)c1ccc(F)cc1	1
C[C@@H]1CCCCO[C@@H](CN(C)Cc2ccc(C(=O)O)cc2)[C@@H](C)CN([C@H](C)CO)C(=O)c2cc(NS(C)(=O)=O)ccc2O1	-1
CC(/C=C1\SC(=S)N(C(C(=O)O)c2ccccc2)C1=O)=C\c1ccccc1 (stereo unspecified)	0
COc1cccc(C(=O)NCCC2=CCCCC2)c1OC	1
Cc1ccc(F)cc1CNC(=O)C1CCC(=O)N(CCc2ccccc2)C1 (stereo unspecified)	0
CCN1C(=O)[C@@H]2[C@@H](c3ccc(-c4ccc(C(C)=O)cc4)cc3)N3CCCC[C@@]3(C(=O)OC)[C@@H]2C1=O	12*	TTR inh HuH7=1;TTR up confirm=-1
O=C(Nc1cccs1)OC1CC2CC1[C@H]1CCCCN1C2 (stereo partly specified)	-1
C[C@H]1C(=O)CC[C@@]23CCCN2C(=O)CCC[C@@H]13	1
CCCCCCC(=O)O	0
Cc1cc(Br)cc2c1N(C)C(=O)C2(c1ccc(O)cc1)c1ccc(O)cc1	47*	TTR inh HuH7=-5;TTR up confirm=2
COc1ccc2cc(C(C)=O)c(=O)oc2c1	0
